# TEAD-YAP inh – TEAD-YAP interaction inhibition; AID 1259422; 640,000 compounds, 1.4% hits; inhibition, % at 9.12 µM; HEK-TIYL cells, TEAD-Gal4/YAP UAS-luciferase luminescence; in the data active = inhibition above about 32%;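 also: 0% = median of test compound wells and 100% = reference inhibitor wells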
# MITF primary – human MITF inhibition, primary screen; AID 1259374; O75030; 650,000 compounds, 0.91% hits; AlphaScreen MITF homodimerization, bead proximity signal; inhibition, % at 2.6 µM; in the data active = inhibition above about 50%;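 also: 0% = vehicle wells with protein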
# FBW7 activator – human FBW7 E3 ligase activation, primary screen; 650,000 compounds, 0.13% hits; normalized activity (activation), % at 26.1 µM; AlphaScreen FBW7–phospho-cyclin E peptide binding, activator screen; Q969H0; in the data active = normalized activity above about 1.9%;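 also: purified mutant Fbw7 with reduced substrate affinity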
# GPR151 ag – activates the human receptor GPR151; activation, % at 11.2 µM; PathHunter beta-arrestin GPR151 cells, luminescence; AID 1508602; Q8TDV0; 650,000 compounds, 1% hits; in the data active = activation above about 4.9%;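 also: 0% = median of compound wells and 100% = cells with positive control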
# Target sequence (Q8TDV0 whole entry, looked up): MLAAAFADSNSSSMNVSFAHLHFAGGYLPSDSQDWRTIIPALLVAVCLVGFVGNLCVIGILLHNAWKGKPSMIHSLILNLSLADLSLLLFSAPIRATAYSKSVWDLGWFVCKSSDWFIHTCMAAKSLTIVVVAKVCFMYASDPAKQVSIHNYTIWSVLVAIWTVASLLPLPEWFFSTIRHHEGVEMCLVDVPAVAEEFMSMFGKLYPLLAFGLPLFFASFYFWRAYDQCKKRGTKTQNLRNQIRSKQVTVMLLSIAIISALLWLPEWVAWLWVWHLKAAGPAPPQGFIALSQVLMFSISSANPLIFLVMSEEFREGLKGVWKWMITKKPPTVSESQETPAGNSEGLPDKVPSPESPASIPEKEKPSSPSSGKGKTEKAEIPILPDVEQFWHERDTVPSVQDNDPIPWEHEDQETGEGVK
# The depositor's hits bear a star. Sampled rows, rich in hits. Any-hit rate of the full collection: about 3.5%.
SMILES,TEAD-YAP inh,MITF primary,FBW7 activator,GPR151 ag
COCC(C)NC(=O)c1c(-c2ccccc2)noc1C (centres undefined),-1.4,-14.1,0.0,-1.1
Cc1ccc(-c2ccccc2)n1-c1ccc(O)c(C(=O)O)c1,-0.1,77.5*,-0.2,-0.9
O=C(CCC(=O)Nc1cc(C(F)(F)F)ccc1Cl)N/N=C\c1ccc(O)cc1O,43.7*,10.1,-0.5,1.5
O=C(Nc1ccc(Oc2ccccc2)cc1)c1ccc(F)c(S(=O)(=O)N2CCN(c3cccc(Cl)c3)CC2)c1,40.8*,3.3,-0.1,1.7
CC(=NCc1cccnc1)c1c(C)[nH]n(-c2nc3ccccc3s2)c1=O,42.2*,7.5,0.1,-8.2
COc1cc(CN2CCN(S(=O)(=O)c3ccccc3)CC2)ccc1OCc1ccccc1,6.0,36.5,-0.1,0.6
Cc1cc(C)cc(NCc2ccccn2)c1,6.7,16.8,-0.4,0.1
CCOc1ccc(OCC(O)CNC2CCN(Cc3ccccc3)CC2)cc1 (centres undefined),5.0,-1.3,-0.1,1.2
O=C(c1cccc(Cl)c1)N1CCN(Cc2c[nH]c3ccccc23)CC1,10.0,41.9,0.4,-0.6
Clc1cncc(Cl)c1N1CCN(c2ccc(-c3cccnc3)cn2)CC1,50.3*,16.0,-0.4,0.0
COc1ccc(S(=O)(=O)NCc2cccnc2)c2ccccc12,0.9,9.9,1.0,-0.3
CSc1ncc(/C=C2/C(=O)NC(=O)N(c3cccc(C(F)(F)F)c3)C2=O)cn1,2.5,-12.5,-0.1,-0.7
Cc1ccc2cc(-c3nc4ccccc4[nH]3)c(=O)oc2c1,-18.7,21.2,2.4*,-2.6
CCOc1c(Br)cc(C(N)=O)cc1OC,1.7,-0.8,-0.2,2.0
Cc1ccc2c(c1)C(=O)C(=O)N2CCCl,59.9*,-0.4,0.0,0.5
CC(=O)OC1c2cc(C)ccc2NC(c2ccc(F)cc2)C1(C)C (centres undefined),33.8*,8.8,-0.2,0.4
CC(=O)c1cccc(Nc2c(-c3ccc(C)cc3)c(=O)c2=O)c1,-1.4,-16.8,0.1,0.0
COc1ccccc1C(=O)Nc1ccc(Nc2cc(-n3ccnc3)ncn2)cc1,36.9*,1.2,-0.1,-0.1
O=C(NCCOc1ccccc1)c1csc(Nc2ccc(N3CCOCC3)cc2)n1,39.4*,-127.4,-0.1,2.5
CCNc1nc2c(c(=O)n(C)c(=O)n2C)n1Cc1cccc(C)c1,44.3*,3.1,0.0,1.8
Cn1cc(/C=C2/NC(=O)N(c3cccc(Cl)c3)C2=O)c2ccccc21,50.4*,10.1,0.1,1.8
CC1=NN(c2ccc([N+](=O)[O-])cc2)C(=O)/C1=C\c1ccc(C)o1,1.6,80.6*,0.0,2.5
CCOC(=O)c1c(NC(=O)C2C3C=CC(C3)C2(C)C(=O)O)sc2c1CCCC2 (centres undefined),39.8*,60.0*,-1.4,1.9
CCOC(=O)c1c(N)sc(C(=O)Nc2ccccc2F)c1C,48.0*,-7.6,0.1,-5.9
CC1(Cc2ccc(Cl)s2)C(=O)Nc2ccc(-c3cccnc3)cc21 (centres undefined),33.5*,13.4,0.2,3.3
SMILES,TEAD-YAP inh,MITF primary,FBW7 activator,GPR151 ag
C=CCOc1ccc(/C=C2/C(=O)ON=C2c2ccccc2)cc1,-2.2,64.8*,0.0,-0.4
CS(=O)(=O)N(CC(=O)NC1CCCC1)c1ccc(F)c(Cl)c1,7.1,-1.1,0.1,0.1
CCCCOc1c(Cl)cc(C(=O)O)cc1OC,3.5,0.8,0.0,-0.2
OCCC1CN(Cc2cccc3cnccc23)CCN1Cc1ccsc1 (centres undefined),-7.0,6.6,0.4,-2.8
C[C@@H](O)[C@@H]1NC(=O)[C@H]2CN(C(=O)c3cc(F)ccc3F)CCN2C1=O,1.7,12.0,0.9,1.0
Cc1nc(N2CCC(C)CC2)nc(N2CCCCC2C)c1[N+](=O)[O-] (centres undefined),4.1,-3.6,0.2,0.0
Cc1nn(C)c(C)c1-c1nc(NC2CC2)c2ncn(-c3ccsc3)c2n1,40.3*,0.7,0.0,2.1
O=C(O)CCC(=O)N(C1CC1)C1CCN(CCc2ccccc2)CC1,-0.3,6.3,0.1,-0.3
COc1ccc(Br)cc1C1C(C#N)=C(N)Oc2n[nH]c(C)c21 (centres undefined),2.8,-4.8,-0.2,-1.8
Cc1cc(Nc2ccc(N3CCOCC3)cc2)nc(-c2ccc(C(=O)N3CCN(C)CC3)cc2)n1,-7.5,6.2,0.0,0.8
CCN(CC)c1ncnc2c1cnn2-c1ccc(Cl)cc1,69.7*,-6.0,-0.1,0.2
COc1cc([N+](=O)[O-])cc(/C=N/NC(=O)c2ccncc2)c1O,4.7,83.4*,-0.9,-1.1
Clc1ccc(/C=N/Nc2nncc3ccccc23)cc1Cl,-27.9,16.5,0.1,1.2

# High-throughput results from PubChem BioAssay.
